Source: PubChem (National Center for Advancing Translational Sciences (NCATS))
Rows were chosen to be rich in hits. Some 8.8% of all compounds tested hit in one or more screens of this group.
ALDH1A1 block: ALDH1A1 (human) enzyme inhibition. P00352. Purified ALDH1A1, NADH fluorescence, propionaldehyde substrate. Potency, µM (highest dose often 75.3 µM), inactives show at the highest dose activity, negative = inhibition, hits mostly inhibitors. actives 7.3% (n = 220,000). AID 1030;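 also: plate controls were no enzyme wells and a reference inhibitor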
HTT cytoprotect: protects HTT-Q103 PC12 cells, measured by ATP; actives 0.14% (n = 230,000); PC12 HTT-Q103 induced, cytoprotection, ATP luminescence, 40 h; Potency, µM (highest dose often 56.4 µM), for the others: cytoprotection (ATP increase), usual class: activators; AID 1471; active = well fitted curve in the direction sought with a large enough effect; inconclusive = small, poorly fitted or top-dose-only effect, or another doubt; inactive = no such curve, though single readings can be large; an effect the other way counts as inactive or inconclusive; also: % of control where 0% means no effect; nearly all actives have a fitted effect of over 45% in size
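Rat PC12, Q103 Htt exon1-GFP fusion, ecdysone promoter; tebufenozide inducer 100 nM final; compound titration; qHTS, 1500 cells/well; ATPlite luminescent read.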
HPGD inh: HPGD (human) dehydrogenase inhibition; P15428; purified HPGD, NADH fluorescence kinetic, PGE2 substrate; Potency, µM, inactives show top-dose activity change, negative = inhibition, most hits filed as inhibitors; actives 4.3% (n = 150,000); AID 894; also: % is scaled to controls: 0 for no effect and ±100 for the full control effect
Target sequence (P15428 whole entry, looked up): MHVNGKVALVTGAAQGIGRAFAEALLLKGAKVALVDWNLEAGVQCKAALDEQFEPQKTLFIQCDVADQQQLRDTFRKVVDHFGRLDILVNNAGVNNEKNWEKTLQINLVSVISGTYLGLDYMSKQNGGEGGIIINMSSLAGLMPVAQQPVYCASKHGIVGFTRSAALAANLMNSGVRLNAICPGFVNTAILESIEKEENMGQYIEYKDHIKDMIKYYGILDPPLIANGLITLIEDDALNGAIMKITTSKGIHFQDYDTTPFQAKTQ
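20 nM HPGD preincubated 15 min at room temperature with compound in 50 mM Tris-HCl pH 8, 0.01% Tween 20. Started with 1 mM NAD+ and 30 uM prostaglandin E2; NADH fluorescence (360/450 nm) read 5 times over 30-s intervals, last minus first.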
Lamin A splicing: modulators of lamin A splicing | Potency, µM (series often up to 46.1 µM), for inactives: at the top dose ratio change, negative = inhibition, hits mostly inhibitors | actives 0.01% (n = 200,000) | HeLa LMNA splicing GFP/RFP minigene ratio, 48 h; active = well fitted inhibition curve with a large enough effect in the signal ratio, with a control signal flat, not every such curve was filed as active; inconclusive = small, poorly fitted or top-dose-only effect, or effect the other way, or a change in a side signal; the % refers to the signal ratio; also: % is scaled to controls: 0 for no effect and ±100 for the full control effect
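S3 HeLa cells stably expressing lamin A-EGFP splicing minigene plus DsRed2, 600 cells/well, 48 h compound exposure at 37C. Laser-scanning cytometry; analysed as GFP (500-530 nm)/RFP (575-640 nm) total intensity ratio; 0.5% DMSO vehicle.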
HTT aggregate: inhibitors of mutant huntingtin aggregate formation in PC12 cells; actives 1.1% (n = 220,000); Potency, µM (highest dose often 46.1 µM), for inactives: top-dose activity change, negative = inhibition, most hits filed as inhibitors; PC12 HttQ103-GFP aggregates, Acumen cytometry, 40 h; active = well fitted curve in the direction sought with a large enough effect; inconclusive = small, poorly fitted or top-dose-only effect, or another doubt; inactive = no such curve, though single readings can be large; an effect the other way counts as inactive or inconclusive; also: % is scaled to controls: 0 for no effect and ±100 for the full control effect; nearly all actives have a fitted effect of over 60% in size
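Ecdysone-promoter PC12 model expressing HTT exon 1 Q103 fused to GFP, induced by tebufenozide at 100 nM final. Compounds titrated; aggregates sized 1–25 µm scored on a 488 nm laser cytometer.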
* marks the source's active call; other numbers are inactive results; ? = inconclusive; nt = not tested or not shown; [ ] = remark or other dose. Unless noted, calls follow the shape of the dose curve; as a rule, active = well fitted inhibition curve with a large enough effect (not every such curve was filed as active); inconclusive = small, poorly fitted or top-dose-only effect, or another doubt; inactive = no such curve, though single readings can be large or run the other way. Potency is read from the fitted curve at half-maximal effect.

SMILES	ALDH1A1 block	HTT cytoprotect	HPGD inh	Lamin A splicing	HTT aggregate
N#Cc1ccccc1-c1ccc2ncnc(NCc3ccccc3)c2c1	?	-71%	nt	7%	nt
Cc1cc(NC(=O)CCl)n(-c2nc3ccccc3s2)n1	4µM*	-27%[10 µM]	nt	-3%[46 µM]	?
COc1ccc2[nH]c(C)c(CCN3C(=O)C4C5C=CC(C5)C4C3=O)c2c1 (stereo not given)	13µM*	-9%	2%	17%	-10%
O=C(CN1C(=O)S/C(=C/c2cccnc2)C1=O)N1CCOCC1	?	-6%[10 µM]	-8%	?	?
O=C(CSC1=NCCS1)Nc1ccc(S(=O)(=O)N2CCCCCC2)cc1	?	-17%	?	?	8%
COCCn1c(SCC(=O)c2ccc(F)cc2)nnc1C(C)C	13µM*	-5%[10 µM]	-21%	9%	7%
COc1ccc(CNC(=O)C(=O)NCC(c2cccnc2)N2CCN(c3ccccc3)CC2)cc1 (stereo not given)	nt	nt	nt	5%[46 µM]	nt
CC(C)NC(=S)NNc1nc2ccccc2s1	0.56µM*	6%	nt	-3%[46 µM]	14%
O=C1CSC(=NC2CCCCC2)N1	7.9µM*	-10%[10 µM]	-8%	-12%	21%
COc1ccc(CNC(=O)/C=C/c2ccco2)cc1OC	3.5µM*	?	nt	nt	17%
O/N=C(\c1ccc(Cl)cc1)c1cc2ccccc2o1	6%	2%	25µM*	?	?
CCOc1ccccc1C(=O)Nc1nnc(C(C)C)s1	1.3µM*	-18%	-12%	-8%	-4%
COCCCNC(=O)C(=O)NCC(c1ccc2c(c1)OCO2)N1CCOCC1 (stereo not given)	nt	nt	nt	8%[46 µM]	nt
COC(=O)C1=C(C)N=C2SC(C)C(=O)N2C1c1ccc(C(=O)OC)cc1 (stereo not given)	?	-2%	-26%	16%	18%
Cc1nnc(SCC(=O)Nc2nsc(-c3ccccc3)n2)s1	-3%	-3%[0.074 µM]	-11%	8%	13µM*
Cc1ccc(CNC(=O)CSc2c3c(nc4ccc(Cl)cc24)CCCC3)o1	8.9µM*	?	-28%	?	-71%
COC(=O)[C@@H]1C(O)[C@@H](C(=O)OC)[C@H](C)N(C)[C@@H]1C (stereo not given in full)	8%[13.5 µM]	-4%[10 µM]	-11%	nt	nt
COc1ccc(CNc2ncnc3c2nnn3C)cc1	nt	nt	nt	-2%[46 µM]	nt
O=C1CCN(c2ccc([N+](=O)[O-])cc2F)CC1	8.9µM*	3%[10 µM]	nt	1%[46 µM]	-4%
COc1ccc(N2CCN(C(=O)CCCOc3cc(=O)n(C)c4ccccc34)CC2)cc1	1%	-14%	-2%	-5%	27%
COc1cccc(NC(=O)C(OC(=O)c2ccc([N+](=O)[O-])o2)c2ccccc2)c1 (stereo not given)	22µM*	nt	-17%	7%	-14%
COc1ccccc1NC(=O)C1=C(C)NC(SCC(=O)c2ccccc2)=C(C#N)C1c1ccco1 (stereo not given)	14µM*	-14%[10 µM]	?	-5%	7%
O=C(O)C1C2C=CC(O2)C1C(=O)NCc1ccccc1Br (stereo not given)	14µM*	-4%	-8%	?	-5%
COc1ccc(C)cc1-n1nnnc1SCC(=O)c1ccc2c(c1)OCCO2	11µM*	-8%	-13%	?	-14%
CCC(C)N1C(=O)S/C(=C/c2ccc3c(c2)n(C)c(=O)n3C)C1=O (stereo not given)	?	-105%	nt	nt	?
SMILES	ALDH1A1 block	HTT cytoprotect	HPGD inh	Lamin A splicing	HTT aggregate
Cc1cccc(C(=O)N2CCc3cc(CNC(=O)CCc4ccccc4)ccc32)c1	nt	nt	nt	6%[46 µM]	nt
COc1ccc(C)cc1NC(=O)Cc1ccc(NC(=O)N2CCCCc3ccccc32)cc1	nt	nt	nt	-7%[46 µM]	nt
CN(C(=O)CSc1nnc(-c2ccc(F)cc2)c2ccccc12)C1CCS(=O)(=O)C1 (stereo not given)	?	13%[10 µM]	nt	?	?
O=c1c(/C=N/OCc2ccc(Cl)cc2Cl)c[nH]n1-c1cccc(Cl)n1	4%	-101%	nt	-29%[9.22 µM]	10µM*
O=C(COc1cccnc1[N+](=O)[O-])c1ccc(Cl)s1	0.71µM*	-5%[10 µM]	nt	nt	2%[9.22 µM]
Cn1c(-c2cccc(Br)c2)cnc1NCc1cccnc1	11µM*	-18%[10 µM]	-25%	-13%	-14%
COC(=O)c1ccccc1C[C@]1(C(=O)OC)C=C[C@H](C)[C@@H](c2ccccc2)N1C(=O)C(F)(F)F	10%	-18%	-13%	nt	nt
C=C1CCC2[C@](C)(CO)C(O)CC[C@]2(C)C1C/C=C1/C(=O)OCC1O (stereo not given in full)	8%	?	-6%	?	9%
CCOC(=O)CSC1=C(C#N)C(c2ccc(F)cc2)C(C(C)=O)=C(C)N1 (stereo not given)	22µM*	-48%	-27%	11%	?
O=C(O)c1ccc(S(=O)(=O)N=Nc2c(O)[nH]c3ccccc23)cc1	?	7%[10 µM]	?	nt	nt
Cc1nc(N2CCOCC2)[nH]c(=O)c1C(O)C(Cl)(Cl)Cl (stereo not given)	nt	-14%[10 µM]	nt	nt	-26%[9.22 µM]
Cc1c(Cl)cccc1NC(=O)c1cc(-c2ccccc2O)n[nH]1	11%	-31%	13µM*	?	18%[9.22 µM]
Cc1ccc(NC(=O)CSc2ncnc3c2sc2ccccc23)cc1C	nt	nt	nt	-6%[46 µM]	nt
O=C(O)[C@@H]1CN[C@@H](C(=O)O)C1	8%	-47%	nt	nt	nt
COc1ccccc1OCCNc1cc(N2CCCCC2)ccc1[N+](=O)[O-]	18µM*	21%[10 µM]	-19%	?	?
COCCn1c(=O)c(-c2ccc(Cl)cc2)nc2cnc(Nc3ccccc3)nc21	?	24%	nt	?	nt
O=C(CSc1nnc(C2CC2)n1Cc1ccccc1)N1CCN(S(=O)(=O)c2ccccc2)CC1	-4%	11%[10 µM]	-13%	?	-6%
CCOC(=O)N1CCC2(CC1)C(C#N)=C(N)Oc1n[nH]c(C)c12	?	-28%	-7%	5%	14%
O=C(NCC(=O)N(Cc1cccs1)C(C(=O)NC1CCCCC1)c1ccco1)c1ccco1 (stereo not given)	22µM*	1%[10 µM]	-4%	4%	13%
NNC(=O)c1cccc(COc2cccc(Br)c2)c1	3.2µM*	-27%	-8%	-13%	-30%
CC(Oc1ccccc1)C(=O)Nc1cccc(F)c1 (stereo not given)	-3%	-5%	-4%	1%	-1%
O=c1[nH]c(=O)c2[nH]c(=O)[nH]c2[nH]1	nt	12%	nt	nt	7%
O=C(CSc1ccc(C(F)(F)F)cc1[N+](=O)[O-])Nc1ccc2ccccc2c1	5.6µM*	nt	-7%	5%	?
